Measured values from PubChem BioAssay.

Each molecule was assayed against Neurogenic locus notch homolog protein 2 (Homo sapiens) (UniProt Q04721) (assay: Notch2 binders on small-molecule microarrays, primary screen, biochemical, small-molecule microarray, 635 nm fluorescence, stem cell growth factors (AID 1073)). Details: Notch2 binding, higher = more signal.
Sequence of Neurogenic locus notch homolog protein 2 (Homo sapiens) (Q04721 whole entry, looked up): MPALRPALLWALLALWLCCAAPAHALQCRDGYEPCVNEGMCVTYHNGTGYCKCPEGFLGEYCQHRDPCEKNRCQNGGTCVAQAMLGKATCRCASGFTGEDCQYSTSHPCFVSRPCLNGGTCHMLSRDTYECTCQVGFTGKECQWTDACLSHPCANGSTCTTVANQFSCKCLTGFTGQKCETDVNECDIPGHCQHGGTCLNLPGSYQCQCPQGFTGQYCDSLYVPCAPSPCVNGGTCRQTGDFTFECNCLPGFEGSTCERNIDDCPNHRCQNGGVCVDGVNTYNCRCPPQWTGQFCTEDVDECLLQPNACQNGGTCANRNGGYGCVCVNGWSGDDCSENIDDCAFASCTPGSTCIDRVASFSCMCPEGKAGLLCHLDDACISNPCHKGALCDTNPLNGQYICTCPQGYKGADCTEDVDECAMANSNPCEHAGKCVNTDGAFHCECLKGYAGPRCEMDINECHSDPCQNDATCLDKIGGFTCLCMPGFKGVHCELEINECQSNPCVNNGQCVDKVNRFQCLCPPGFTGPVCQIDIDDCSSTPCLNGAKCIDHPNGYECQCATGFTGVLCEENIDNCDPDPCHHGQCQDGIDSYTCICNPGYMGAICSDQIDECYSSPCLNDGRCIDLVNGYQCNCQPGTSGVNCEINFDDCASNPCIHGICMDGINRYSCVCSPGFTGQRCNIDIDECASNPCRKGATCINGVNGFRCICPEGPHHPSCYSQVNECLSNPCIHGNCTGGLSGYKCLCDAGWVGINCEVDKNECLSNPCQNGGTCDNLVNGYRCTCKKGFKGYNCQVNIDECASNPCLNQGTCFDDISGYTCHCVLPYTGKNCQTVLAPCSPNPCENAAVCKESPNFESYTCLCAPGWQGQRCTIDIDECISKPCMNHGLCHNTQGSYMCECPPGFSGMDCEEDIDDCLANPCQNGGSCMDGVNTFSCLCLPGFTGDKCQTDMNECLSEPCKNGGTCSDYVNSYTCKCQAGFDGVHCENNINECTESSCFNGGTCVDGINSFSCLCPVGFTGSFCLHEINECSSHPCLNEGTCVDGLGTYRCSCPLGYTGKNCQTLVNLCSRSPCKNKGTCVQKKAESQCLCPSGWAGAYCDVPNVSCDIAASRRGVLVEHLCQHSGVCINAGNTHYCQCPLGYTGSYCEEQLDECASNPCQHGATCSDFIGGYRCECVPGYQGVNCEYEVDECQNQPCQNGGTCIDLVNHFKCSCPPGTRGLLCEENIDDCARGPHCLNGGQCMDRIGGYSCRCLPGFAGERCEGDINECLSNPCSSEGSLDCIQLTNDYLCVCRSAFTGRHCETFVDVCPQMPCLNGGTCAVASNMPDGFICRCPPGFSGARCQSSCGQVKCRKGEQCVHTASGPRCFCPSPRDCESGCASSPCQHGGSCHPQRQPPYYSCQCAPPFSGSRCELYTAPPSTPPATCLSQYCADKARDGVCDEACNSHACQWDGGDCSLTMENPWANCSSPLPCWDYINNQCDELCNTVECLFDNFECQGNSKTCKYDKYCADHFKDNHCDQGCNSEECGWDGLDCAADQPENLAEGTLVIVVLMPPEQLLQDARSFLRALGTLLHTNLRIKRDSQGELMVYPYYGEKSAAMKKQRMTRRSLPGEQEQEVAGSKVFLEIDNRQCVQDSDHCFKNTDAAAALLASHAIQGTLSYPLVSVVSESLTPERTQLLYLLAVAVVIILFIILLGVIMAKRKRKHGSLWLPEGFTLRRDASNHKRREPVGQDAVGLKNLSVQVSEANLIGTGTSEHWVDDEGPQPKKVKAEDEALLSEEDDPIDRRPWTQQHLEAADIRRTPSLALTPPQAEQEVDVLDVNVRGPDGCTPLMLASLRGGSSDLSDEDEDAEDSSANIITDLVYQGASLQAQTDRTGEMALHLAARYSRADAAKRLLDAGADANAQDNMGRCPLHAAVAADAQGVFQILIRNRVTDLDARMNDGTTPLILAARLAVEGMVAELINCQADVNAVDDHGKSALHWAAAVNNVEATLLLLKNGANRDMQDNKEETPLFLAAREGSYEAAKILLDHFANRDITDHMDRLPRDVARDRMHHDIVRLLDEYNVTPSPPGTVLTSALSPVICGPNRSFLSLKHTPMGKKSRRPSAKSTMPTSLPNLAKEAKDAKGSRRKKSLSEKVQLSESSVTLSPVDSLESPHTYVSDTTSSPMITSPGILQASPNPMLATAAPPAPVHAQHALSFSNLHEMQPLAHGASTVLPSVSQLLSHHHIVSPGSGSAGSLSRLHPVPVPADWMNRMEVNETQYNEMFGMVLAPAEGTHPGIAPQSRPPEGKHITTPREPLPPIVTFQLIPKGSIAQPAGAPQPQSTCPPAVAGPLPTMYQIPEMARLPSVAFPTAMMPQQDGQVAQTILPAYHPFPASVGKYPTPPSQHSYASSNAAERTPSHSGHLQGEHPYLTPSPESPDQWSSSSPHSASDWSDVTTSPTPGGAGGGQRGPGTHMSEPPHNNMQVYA
Molecule `O=C1C[C@@](C(=O)O)(c2ccc([N+](=O)[O-])cc2)[C@@H](c2ccc(CO)cc2)N1CC12CC3CC(CC(C3)C1)C2` has a composite z-score of 1.13.
Molecule `Cc1ccc(S[C@]2(C(=O)O)CC(=O)N(Cc3ccccc3C(F)(F)F)[C@@H]2c2ccc(CO)cc2)cc1` has a composite z-score of -1.11.
`COC(=O)c1ccc(OC)c(/C=C\CC(CCc2ccccc2)OC(C)=O)c1` (stereo not given) gave a composite z-score of -0.394.
For `C#CCNS(=O)(=O)N(C)C`, the composite z-score was 0.707.
In the case of `O=C1CSC(c2cccc([N+](=O)[O-])c2)N1c1ccccc1` (stereo not given), the composite z-score is reported as 0.839.
In the case of `CCN(CC)c1ccc(N2CC=CC34O[C@@H]5/C=C\CCCOC(=O)C5[C@H]3C(=O)N(CCCCCO)[C@@H]4C2=O)cc1` (stereo not given in full), the composite z-score is reported as -1.2.
Molecule `OCc1ccc(-c2cc[n+](Cc3cccc(OC(F)(F)F)c3)cc2)cc1` has a composite z-score of 1.4.
Molecule `COCC1=C([C@H](O)CCc2ccccc2)[C@H](CO)[C@@H]2C(=O)N(C)C(=O)[C@@H]2C1` has a composite z-score of 0.396.
In the case of `COC(=O)[C@@]1(Cc2ccc(F)cc2)[C@H]2c3cc(C(=O)N(C)C)n(Cc4ccc(C)c(F)c4F)c3C[C@H]2CN1C(=O)c1ccccc1`, the composite z-score is reported as 1.62.
`CCOC(=O)C[C@H]1[C@H](OC(=O)c2ccc(C(=O)c3ccccc3)cc2)[C@@H](NC(=O)C2CCCCC2)c2cc(OCCCO)ccc2N1C(=O)Cc1ccc(OC)cc1` was tested, and the composite z-score was 0.376.
`CCCN1C(=O)[C@@]2(Cc3ccccc3)N=C(c3ccc(OCCCO)cc3)O[C@H]2c2ccccc21` gave a composite z-score of 0.498.
`O=C1C2C=CC(C(O)c3ccccn3)N(Nc3ccccc3)C2C(=O)N1c1ccccc1` (stereo not given) gave a composite z-score of 0.177.
`COc1cc(C(O)C2C=CC3C(=O)N(C)C(=O)C3N2NC(=O)OC(C)(C)C)cc(OC)c1OC` (stereo not given) gave a composite z-score of 1.38.
Work on `COCC(=C=CC[C@@H](O)c1ccccc1OCCO)C[C@@H](O)c1ccccn1` yielded a composite z-score of 0.12.
For `C[N+](C)(C)CCCC[C@@H]1NC(=O)[C@@H]2C[C@H](C(=O)O)[C@H](c3cccc(OCCO)c3)N2C1=O`, the composite z-score was -0.821.
For `C=CCC(OC(C)=O)[C@@H]1[C@@H](N(Cc2ccc(-c3cccc(C(F)(F)F)c3)o2)C(=O)c2cccc3ccccc23)c2cc(OCCCO)ccc2N1C(=O)c1ccc(-c2ccccc2)cc1` (stereo not given in full), the composite z-score was -0.628.
Molecule `COCCCNC(=O)[C@@]1(C)c2ccccc2C(=O)N(c2ccc(C)cn2)[C@H]1c1ccc(CO)cc1` has a composite z-score of -1.15.
In the case of `COCCCNC(=O)[C@@]1(Cc2ccccc2CN=[N+]=[N-])N=C(c2ccc(OCCCO)cc2)O[C@H]1c1ccccc1N=[N+]=[N-]`, the composite z-score is reported as 1.18.
Molecule `CC1(C)[C@@H]2CC(C(O)C3C=CC4C(=O)N(c5ccccc5)C(=O)C4N3Nc3ccccc3F)=C[C@@H]1C2` (stereo not given in full) has a composite z-score of 1.54.
`CCOC(=O)C[C@H]1[C@H](OC(=O)Cc2ccc3c(c2)OCO3)[C@@H](NC(=O)c2ccccc2)c2cc(OCCCO)ccc2N1C(=O)c1ccc2ccccc2n1` gave a composite z-score of 0.671.
`C=CC[C@]1(C(=O)NCC(O)CO)N=C(c2ccc(OCCCO)cc2)O[C@H]1c1ccccc1N=[N+]=[N-]` (stereo not given in full) was tested, and the composite z-score was 0.323.
For `C=C(COC)C(=O)CC[C@H](OC(=O)c1ccccc1-c1ccccc1C(=O)O)c1ccc(OCCO)cc1`, the composite z-score was -0.0342.
`COC(=O)[C@@]1(Cc2ccc(OC)cc2)[C@H]2c3cc(C(=O)N(C)C)n(Cc4cc(F)c(F)c(F)c4)c3C[C@H]2CN1C(=O)c1ccccc1` showed a composite z-score of 1.74.
`C=CCC(OC(C)=O)[C@@H]1[C@@H](N(Cc2ccc(-c3ccccc3)cc2)C(=O)Cc2ccc(OC)cc2)c2cc(OCCCO)ccc2N1C(=O)c1ccc(-c2ccccc2)cc1` (stereo not given in full) gave a composite z-score of -0.137.
In the case of `COc1ccc(CCNC(=O)[C@@H]2c3ccccc3C(=O)N(Cc3ccccc3)[C@H]2c2ccc(CO)cc2)cc1`, the composite z-score is reported as -0.117.
`COC(=O)C(CC#Cc1ccc2c(c1)[C@]1(C(=O)N2)[C@H](c2ccccc2OCCO)N2[C@H](c3ccccc3)[C@H](c3ccccc3)OC(=O)[C@H]2[C@@H]1C(=O)Nc1nc2ccccc2s1)C(=O)OC` gave a composite z-score of 1.05.
`COc1cc2c(cc1OC)CN(C(=O)[C@@H]1[C@H]3C(=O)O[C@H](c4ccccc4)[C@H](c4ccccc4)N3[C@H](c3ccc(OCCO)cc3)[C@@]13C(=O)Nc1ccc(C#CCCO)cc13)CC2` showed a composite z-score of 1.56.
Molecule `C[N+](C)(C)CCCCCCNC(=O)[C@H]1C[C@H]2C(=O)N3CCC[C@H]3C(=O)N2[C@H]1c1cccc(OCCO)c1` has a composite z-score of 0.761.
`C=C(C(=O)CC[C@H](OC(=O)c1cccnc1)c1ccc(OCCO)cc1)C(C)C` gave a composite z-score of 0.539.
`C=C(COC)C(=O)CC[C@H](OC(=O)c1ccccc1-c1ccccc1C(=O)O)c1ccc(CO)o1` was tested, and the composite z-score was -0.532.
